Measured values as given in PubChem BioAssay (NCI).
Compounds without any hit were thinned out: in the full panel of roughly 83,000, 20% have a hit.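 Each cell line was grown in a 96-well plate and treated with one concentration of compound for 48 hours. Values below 10 were considered active.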 Values without a mark were called inactive. Calls of active or inactive are those of the source.

These compounds were tested on HL-60(TB) leukemia (assay: NCI-60 one-dose screen, 48 h (100 = growth as untreated, 0 = no growth, -100 = all killed)). Conditions: 10 µM unless noted.

Row | SMILES | growth
1 | CCN(CC)CCCC(Cc1ccccc1)Nc1c2ccc(Cl)cc2nc2ccc(OC)cc12 (stereo not given) | 19.5%
2 | CN(C)c1ccc2cc(-c3ccc(Cl)c(Cl)c3)c(N)nc2c1 | 10.5%
3 | COc1ccc(C(C)C=O)cc1 (stereo not given) | 96.9%
4 | Cc1cc(C)cc(NC(=O)Cn2nncc2CN2C(=O)CSC2=O)c1 | 97.9%
5 | Cc1nc2cccc(NCc3ccc(C(=O)NO)cc3)c2c(=O)n1-c1ccccc1 | 27.2%
6 | CCC(C)NCC(=O)O (stereo not given) | 100%
7 | O=C1c2cc3c(cc2-c2c1c1ccc(F)cc1c(=O)n2CCCN1CCOCC1)OCO3 | 13.7%
8 | COc1c2ccccc2c(OC)c2[nH]c(=O)ccc12 | 71.5%
9 | N#C/C(=C/c1c(O)ccc2ccccc12)C(N)=O | 103%
10 | CSC1=N/C(=C\c2cccc(OCc3ccc(Cl)cc3)c2)C(=O)N1 | 77.8%
11 | CCn1nc(C#Cc2c(C)ccc3c(Nc4ccc(Cl)cc4)nccc23)c2c(N)ncnc21 | -16% (active)
12 | CCCNC(=O)Oc1ccc(/C(=C(/CC)Cc2ccccc2)c2ccc(OCCN(CC)CC)cc2)cc1 | 53.3%
13 | O=[N+]([O-])c1ccc2c(c1)Cc1ccccc1-2 | 87%
14 | CCOC(=O)C(Cc1ccccc1)n1c(O)c(/C=N/c2ncc(Cc3ccc(Cl)cc3Cl)s2)sc1=S (stereo not given) | -35.2% (active)
15 | COc1ccc(C(=O)C2C(C#N)C(C#N)C3c4ccccc4C=CN23)cc1 (stereo not given) | 94.7%
16 | COc1ccc(S(=O)(=O)NCCCNc2nccc(-c3c(-c4cccc([N+](=O)[O-])c4)nc4sccn34)n2)cc1 | 22.9%
17 | COC(=O)c1ccc2c(c1)Oc1ccc(Cl)cc1-c1cc(C)nn1-2 | 103%
18 | CCCC/C(=N\N=C(N)N)c1ccc(F)cc1 | -30.9% (active)
19 | O=C(Nc1cccc(-n2cc(-c3ccncc3)c(-c3ccc(O)c(Cl)c3)n2)c1)c1cccc(C(F)(F)F)c1 | 13.3%
20 | N=c1c(S(=O)(=O)c2ccccc2)cc2c(=O)n3ccccc3nc2n1C1CCCC1 | 104%

Row | SMILES | growth
21 | Cc1ccc(F)cc1NC(=O)c1cc(Cl)ccc1Nc1ccccc1 | 51.6%
22 | O=C1C=C(O)c2ccccc2C1=O.[Ag] | 96%
23 | CN1CCN(Cc2ccc(NC(=O)c3cncc(C#Cc4c(N)ncc5ccccc45)c3)cc2C(F)(F)F)CC1 | -53.2% (active)
24 | CC[N+](CC)(CCCC(C)[N+]1(Cc2ccccc2)C(C)=CC=C1C)Cc1ccccc1 (stereo not given) | 37.1%
25 | Oc1ccc(Cl)cc1-c1cc(-c2ccc(F)cc2)n[nH]1 | 74.9%
26 | O=C(CCN1C(=O)/C(=C/c2ccc(O)cc2)SC1=S)Nc1ccc(Cl)cc1 | 65.5%
27 | CNC(=O)c1cc(Oc2ccc3nc(NC(=O)Nc4ccc(Cl)c(C(F)(F)F)c4)sc3c2)ccn1 | 97.2%
28 | COc1ccc(C(=O)c2cc(OC)c(OC)c(OC)c2OC)cc1O | 25.2%
29 | CCOc1cc2c(cc1OCC)C(c1cc(OC)c(O)cc1Cl)NCC2 (stereo not given) | 91.7%
30 | C[n+]1ccc(C#N)c2ccccc21 | 70.3%
31 | NC(=O)c1cccc([C@@H]2O[C@H](CO)[C@@H](O)[C@H]2O)c1 | 39.5%
32 | CCOC(=O)C1=C(C)N=c2s/c(=C\c3ccccc3O)c(=O)n2C1c1ccc(OC)c2ccccc12 (stereo not given) | -48.6% (active)
33 | COc1cc(C(=O)c2cnc(-c3cccc4[nH]ccc34)[nH]2)cc(OC)c1OC | -28.6% (active)
34 | Nc1ncn([C@@H]2O[C@H](CO)[C@@H](O)C2(F)F)c(=O)n1 | 25.2%
35 | CC(=O)Nc1nccs1 | 103%
36 | CCN(CC)CCO/N=C1\CC(c2ccc(OC)c(OC)c2)Oc2ccccc21 (stereo not given) | 78.4%
37 | O=C(Nc1cccnc1Nc1ccc(Cl)cc1)c1cn(Cc2ccc(F)cc2)nn1 | 109%
38 | O=C(C(Br)Br)C(Br)C(Br)c1ccccc1 (stereo not given) | 88.8%
39 | CC/C=C(\C)C(CCC)(CN=O)C(=O)OCC (stereo not given) | 110%
40 | N#Cc1c2cccnc2c2nnc3cc(Cl)c(Cl)cc3n12 | 23.3%
